Bioassay records: PubChem BioAssay, National Center for Advancing Translational Sciences (NCATS)
Shown are actives, neighbours in structure and some others; about 1.1% of the full set was active somewhere.
AmpC detergent: AmpC beta-lactamase inhibition with detergent present; AmpC hydrolysis of nitrocefin, absorbance 480 nm, 0.01% Triton; Potency, µM (highest dose often 114 µM), without a hit: top-dose activity change, negative = inhibition, actives largely listed as inhibitors; 370,000 tested, 0.041% active; AID 485294;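 further: 0% = no-compound wells and -100% = no-enzyme wells; nearly all actives have a fitted effect of over 25% in size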
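20 mM phosphate pH 7.0 + 0.01% (detergent screen) or 0.0001% Triton X-100; 5.3 nM AmpC reagent; cpd preinc 15 min RT; nitrocefin (800 uM stock) to start; A480 q20 s × 4 min; Activity was normalised to no-enzyme and no-compound control wells.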
AmpC no deterg: blocks E. coli AmpC beta-lactamase in detergent-free assay; Potency, µM (top dose mostly 57.1 µM), inactives show at the highest dose activity change, negative = inhibition, most hits filed as inhibitors; AmpC nitrocefin hydrolysis, absorbance 480 nm, 0.0001% Triton; 330,000 tested, 0.52% active;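 further: plate controls were no compound for no effect and no enzyme for full effect; nearly all actives have a fitted effect of over 20% in size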
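20 mM phosphate pH 7.0 + 0.01% (detergent screen) or 0.0001% Triton X-100; 5.3 nM AmpC reagent; cpd preinc 15 min RT; nitrocefin (800 uM stock) to start; A480 q20 s × 4 min; Activity was normalised to no-enzyme and no-compound control wells.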
FBPA Giardia inh: inhibitors of Giardia lamblia fructose-1,6-bisphosphate aldolase; 290,000 tested, 0.71% active; Potency, µM (titrated, usually from 59.6 µM), inactives show top-dose activity, negative = inhibition, most hits filed as inhibitors; A8B2U2; purified Giardia FBPA; further: on the % scale 0 is the no-effect control and ±100 the full control effect; nearly all actives have a fitted effect of over 55% in size
Target sequence (A8B2U2 whole entry, looked up): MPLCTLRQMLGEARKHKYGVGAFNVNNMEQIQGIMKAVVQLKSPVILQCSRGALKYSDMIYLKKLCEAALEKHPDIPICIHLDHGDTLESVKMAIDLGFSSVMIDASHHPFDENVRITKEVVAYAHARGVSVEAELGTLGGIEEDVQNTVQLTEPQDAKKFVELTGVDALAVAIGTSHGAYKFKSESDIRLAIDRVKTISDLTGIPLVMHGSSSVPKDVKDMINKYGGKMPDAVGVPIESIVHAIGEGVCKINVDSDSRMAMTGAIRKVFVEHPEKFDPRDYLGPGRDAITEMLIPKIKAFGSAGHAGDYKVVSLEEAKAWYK
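Giardia FBPA (40 nM reagent) was preincubated 10 min at RT with compound (up to 57.5 uM final), then substrate plus GAPDH/TPI/NAD/arsenate coupling system with diaphorase/resazurin was added; resorufin fluorescence (525/598 nm) was read after 20 min.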
SARS PLP yeast: SARS-CoV PLP inhibition in yeast | Potency, µM (series often up to 32.9 µM), for inactives: at the top dose activity, positive = growth rescue, hits mostly activators | AID 485353 | S. cerevisiae expressing SARS-CoV PLpro, growth rescue | 330,000 tested, 0.19% active; calls by dose curve; further: 0% is about no effect; nearly all actives have a fitted effect of over 55% in size
Starred values were filed as active, the others as inactive; u = inconclusive; x = not tested or not shown; [ ] = another dose, or the depositor's remark. Unless noted, the call rests on the fitted dose curve; in most records, active means well fitted curve in the direction sought with a large enough effect; inconclusive means small, poorly fitted or top-dose-only effect, or another doubt; inactive means no such curve, though single readings can be large; an effect the other way counts as inactive or inconclusive. Potency means the concentration at half of the fitted maximal effect.

SMILES | AmpC detergent | AmpC no deterg | FBPA Giardia inh | SARS PLP yeast
Clc1cccc(Cl)c1CON/C=N/c1ncnc2sccc12 | 1% | 1.1µM* | -3% | -1%
O=C(O)c1ccc(S(=O)(=O)N[C@H](Cc2ccc([N+](=O)[O-])cc2)C(=O)O)cc1 | -11% | -14% | 0% | 2.2µM*
O=C(c1ccc(Cn2cc(Br)cn2)o1)n1cccn1 | 2% | 0.5µM* | 5% | u
NC(=O)c1ccsc1NC(=O)CSc1nnc(Nc2ccccc2)s1 | 2% | 14µM* | -11% | 2%
Cc1cccc(C(=O)Nc2ccc3nc(SCC(=O)N4CCCC4)sc3c2)c1 | -4% | x | x | x
Cc1ccccc1NS(=O)(=O)c1cc(C(=O)NCCC2=CCCCC2)ccc1C | u | 10µM* | -6% | 0%
CCCCCCCN1N=C(C)C(C(=O)c2ccccc2)C1=O (configuration not stated) | 2% | -14% | -10% | 10µM*
O=C(/C=C/c1cccc(F)c1)Nc1ccc(S(=O)(=O)Nc2ncccn2)cc1 | -3% | 11µM* | 7% | 0%
CCOC(=O)c1c(CN2CCN(c3ccccc3)CC2)oc2ccc(O)cc12 | -12% | -19% | -8% | 4%
CCCCc1nc2c(c3c1C[C@H](C)OC3)CN(C(=O)c1cc(I)ccc1F)CC2 | x | x | 5%[12.9 µM] | x
Cc1ccccc1-c1n[nH]c(=S)n1/N=C/C=C/c1ccco1 | 3% | 10µM* | -10% | 1%
COC1=CC(=O)c2ccccc2C1=O | x | -9% | x | -19%
O=C(CSc1nc(-c2ccc(F)cc2)nc2c1Cc1ccccc1O2)Nc1ccc(C(=O)O)cc1 | 63µM* | -32% | -10% | 1%
Cc1cccc(C)c1OCC(=O)OC/C(O)=C(\C#N)c1nc2ccccc2[nH]1 | -13% | -23% | -15% | -2%
CS(=O)(=O)c1ccc2nc(NC(=O)Nc3cccc(Cl)c3)sc2c1 | u | 13µM* | -3% | 3%
COc1ccc(-c2nnc(NC(=O)c3ccc(S(=O)(=O)N4CCc5ccccc5C4)cc3)o2)cc1 | -1% | -31% | u | -5%
COc1cc(OC)cc(C(=O)NNC(=O)c2ccccn2)c1 | u | -11% | 2% | 22%
NS(=O)(=O)c1ccc(CCNc2ncnc3c2c(-c2ccccc2)cn3-c2ccc(F)cc2)cc1 | 1% | 4.5µM* | -4% | -4%
COc1cccc([C@@H]2Oc3ccc(Br)cc3C[C@H]2OC(=O)NS(=O)(=O)c2ccc(C)cc2)c1 | x | x | -1% | x
COc1ccc2ccc3c(c2c1)N=CC1(O3)N(C)c2ccccc2C1(C)C (configuration not stated) | u | -42% | u | -96%
Cc1cccc(NC(=O)c2ccccc2NC(=O)c2ccco2)c1 | 0% | 6.3µM* | x | 1%
O=C(NC(=S)NCCSc1ccccc1)c1cccnc1 | 0% | -6% | 0% | 10µM*
COc1ccc(CNC(=O)C(c2ccc(C)cc2)N(Cc2cccs2)C(=O)c2ccc3c(c2)OCCO3)cc1 (configuration not stated) | u | -16% | -2% | 0%
S=C(Nc1ccc(Cl)cc1)Nc1cccc2cnccc12 | -14% | -53% | 1.6µM* | -98%
O=C(Oc1c(-c2ccccc2)oc2ccccc2c1=O)c1ccccc1 | u | -19% | 1% | 0%
COCCn1c(=O)[nH]c(=O)c2c1nc(-c1ccc(-c3ccc(Cl)cc3[N+](=O)[O-])o1)n2Cc1ccccc1 | -1% | 7.9µM* | u | 2%
Cc1ccccc1-c1nc(Nc2ccncc2)c2ccccc2n1 | x | x | -2% | x
Cn1c(/N=C/c2c(O)ccc3ccccc23)nc2ccccc21 | 5% | -25% | 0.71µM* | u
CN(C)c1ccc(-c2cc(C3C4C=CCCC4(C)C(=O)N3Cc3ccccc3)ccc2F)cc1 (configuration not stated) | x | x | 0% | x
CCOC(=O)N1CCN(c2ccc(C(F)(F)F)cn2)CC1 | -1% | 6% | 8% | 14%
